Data reported in PubChem BioAssay.
Calls of active or inactive are those of the source.

Legend:
[1] = test system: PRMT1 (protein arginine N-methyltransferase 1); assay: PRMT1 binders on small-molecule microarrays, primary screen, biochemical, small-molecule microarray, 635 nm fluorescence (AID 1088); settings: small-molecule microarray binding, higher = more signal;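 also: binding of Prmt1 protein to compounds spotted on small-molecule microarray slides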
[2] = yeast growth modulation, basal conditions, primary screen, YJM789 clinical isolate, OD600, 24 h (AID 1089);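 also: growth of clinical yeast isolate S. cerevisiae YJM 789 seeded 1000 cells per well; test concentration not given here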; settings: S. cerevisiae YJM789 growth, higher = more signal, called active from +8 up or from −8 down
[3] = fission yeast growth modulation, primary screen, strain 972, OD600, 24 h, no modulator (AID 1090);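 also: basal condition with compound alone and no growth modifier present; test concentration not given here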; settings: S. pombe 972 growth, higher = more signal, called active from +8 up or from −8 down
[4] = S. cerevisiae growth modulation with rapamycin, primary screen, strain BY4716, OD600, 96 h (AID 1091); settings: higher = more signal, called active from +8 up or from −8 down; also: test concentration not given here
[5] = target: Torsin-1A-interacting protein 2 (Homo sapiens) (UniProt Q8NFQ8); assay: LULL1 binders on small-molecule microarray, primary screen, cell lysate, human LULL1 lysate, 635/667 nm fluorescence (AID 1092); settings: hLULL1 lysate binding, 635 nm fluorescence, higher = more signal;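 also: probe is lysate of COS7 cells overexpressing human LULL1; score merges per-feature 667 nm fluorescence with signal-to-noise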
[6] = E. coli growth modulation, two-sided OD650, primary screen, E. coli filamentation project, strain DRC41, 24 h (AID 1093); settings: OD650, 24 h, higher = more signal, called active from +8 up or from −8 down;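 also: MC1000 strain lacking acrAB efflux and sulA so SOS filamentation is blocked; test concentration not given here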
[7] = small-molecule microarray binders of probe aLefty2, primary screen, biochemical, biotinylated probe, 635/667 nm fluorescence (AID 1094); settings: higher = more signal;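 also: score merges spot fluorescence near 667 nm with spot signal-to-noise ratio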
[8] = test system: Noggin (protein binding on small-molecule microarray); assay: Noggin binders on small-molecule microarray, primary screen, biochemical, 635/667 nm fluorescence (AID 1095); settings: 635 nm fluorescence, higher = more signal;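 also: score merges 667 nm feature fluorescence with signal to noise over triplicate slides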
[9] = target: Neurogenic locus notch homolog protein 3 (Homo sapiens) (UniProt Q9UM47); assay: NOTCH3 binders on small-molecule microarray, primary screen, biochemical, 635/667 nm fluorescence (AID 1096); settings: NOTCH3 binding, 635 nm fluorescence, higher = more signal
[10] = small-molecule microarray binders of probe aEGFR, primary screen, biochemical, biotinylated probe, 635/667 nm fluorescence (AID 1097); settings: higher = more signal;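 also: probe is a biotinylated anti-EGFR antibody binding compounds printed on slides; score combines fluorescence near 667 nm and signal to noise of each spot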
[11] = test system: Plasmodium falciparum Sir2 (PF13_0152, Sir2A); assay: pfSir2 binders on small-molecule microarrays, primary screen, biochemical, small-molecule microarray, 635 nm fluorescence (AID 1098); settings: small-molecule microarray binding, fluorescence 635 nm; higher = more signal;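 also: score merges spot fluorescence intensity with its signal-to-noise ratio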
[12] = small-molecule microarray binders of probe aDKK1, primary screen, biochemical, biotinylated probe, 635/667 nm fluorescence (AID 1099); settings: higher = more signal;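 also: score merges 667nm spot fluorescence with signal to noise across triplicate slides; reference of the scale not given here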
[13] = small-molecule microarray binders of probe aCHRDL2, primary screen, biochemical, biotinylated probe, 635/667 nm fluorescence (AID 1100); settings: higher = more signal
[14] = splicing luciferase reporter signal modulators, primary screen, spliceosome inhibition project, cell-based, HEK293, splice +/- reporter (AID 1101); settings: luminescence, 24 h, higher = more signal, called active from +8 up or from −8 down;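 also: HEK293 cells carrying a splicing-competent luciferase reporter gene; test concentration not given here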
[15] = target: Fibroblast growth factor 10 (Homo sapiens) (UniProt O15520); assay: FGF10 binders on small-molecule microarrays, primary screen, biochemical, small-molecule microarray, 635 nm fluorescence (AID 1102); settings: FGF10 binding, fluorescence 635 nm, higher = more signal
[16] = test system: glycogen synthase kinase-3 (GSK3A per assay name; protocol says GSK3B); assay: GSK3 binders on small-molecule microarrays, primary screen, biochemical, small-molecule microarray, 635 nm fluorescence, GSK3A (AID 1103); settings: small-molecule microarray binding, fluorescence 635 nm; higher = more signal; also: the record names both GSK3A and GSK3B
[17] = target: Epidermal growth factor receptor (Homo sapiens) (UniProt P00533); assay: EGFR binders on small-molecule microarrays, primary screen, biochemical, small-molecule microarray, 635 nm fluorescence (AID 1104); settings: EGFR binding, higher = more signal;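 also: score merges 667 nm emission intensity with spot signal to noise over triplicate slides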
[18] = target: Follistatin-related protein 3 (Homo sapiens) (UniProt O95633); assay: FSTL3 binders on small-molecule microarrays, primary screen, biochemical, small-molecule microarray, 635 nm fluorescence (AID 1105); settings: FSTL3 binding, higher = more signal;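 also: score merges emission near 667 nm and signal to noise per printed spot across three slides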
[19] = target: Dickkopf-related protein 1 (Homo sapiens) (UniProt O94907); assay: DKK1 binders on small-molecule microarrays, primary screen, biochemical, small-molecule microarray, 635 nm fluorescence scan (AID 1106); settings: DKK1 binding, higher = more signal;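 also: score merges emission near 667 nm with signal to noise over three replicate slides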
[20] = test system: Inhibin beta A chain (activin A); assay: INHBA (activin A) binders on microarrays, primary screen, biochemical, small-molecule microarray, 635 nm fluorescence scan (AID 1107); settings: small-molecule microarray binding, higher = more signal;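 also: mouse activin A protein probed at 4.33 µg/mL on printed slides; score merges bound-protein fluorescence near 667 nm with spot signal-to-noise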

Sequence of Epidermal growth factor receptor (Homo sapiens) (P00533 whole entry, looked up): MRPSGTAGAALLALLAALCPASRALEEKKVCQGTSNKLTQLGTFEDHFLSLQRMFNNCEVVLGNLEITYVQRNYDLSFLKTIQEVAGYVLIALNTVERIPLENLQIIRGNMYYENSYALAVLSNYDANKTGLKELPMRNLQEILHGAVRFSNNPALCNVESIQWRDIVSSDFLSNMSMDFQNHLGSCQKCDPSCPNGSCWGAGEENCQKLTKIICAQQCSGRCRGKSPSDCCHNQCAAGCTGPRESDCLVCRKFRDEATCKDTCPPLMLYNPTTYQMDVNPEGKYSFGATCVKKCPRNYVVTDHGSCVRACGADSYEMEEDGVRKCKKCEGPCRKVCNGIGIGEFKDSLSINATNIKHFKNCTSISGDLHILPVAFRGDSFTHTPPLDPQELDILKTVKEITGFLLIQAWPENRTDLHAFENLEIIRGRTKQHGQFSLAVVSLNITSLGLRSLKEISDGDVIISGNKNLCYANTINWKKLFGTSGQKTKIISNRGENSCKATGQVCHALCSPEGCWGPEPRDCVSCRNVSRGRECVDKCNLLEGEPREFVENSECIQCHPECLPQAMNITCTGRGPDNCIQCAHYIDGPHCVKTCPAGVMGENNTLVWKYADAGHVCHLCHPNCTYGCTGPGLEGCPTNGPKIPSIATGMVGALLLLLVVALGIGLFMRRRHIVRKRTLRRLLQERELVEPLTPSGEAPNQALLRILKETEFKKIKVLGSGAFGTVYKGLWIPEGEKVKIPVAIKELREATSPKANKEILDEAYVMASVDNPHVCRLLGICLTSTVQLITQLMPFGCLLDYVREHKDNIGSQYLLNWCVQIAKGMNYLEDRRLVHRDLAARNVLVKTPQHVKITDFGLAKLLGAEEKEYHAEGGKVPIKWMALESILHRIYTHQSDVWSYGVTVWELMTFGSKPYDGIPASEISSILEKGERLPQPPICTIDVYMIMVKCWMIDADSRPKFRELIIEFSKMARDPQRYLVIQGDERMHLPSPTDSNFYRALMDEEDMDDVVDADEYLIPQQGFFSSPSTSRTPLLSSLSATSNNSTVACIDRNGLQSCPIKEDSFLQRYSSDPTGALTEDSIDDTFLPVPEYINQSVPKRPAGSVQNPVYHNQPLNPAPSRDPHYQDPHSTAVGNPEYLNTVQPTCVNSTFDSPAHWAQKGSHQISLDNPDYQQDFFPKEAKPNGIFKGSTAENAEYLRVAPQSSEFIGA
Sequence of Torsin-1A-interacting protein 2 (Homo sapiens) (Q8NFQ8 whole entry, looked up): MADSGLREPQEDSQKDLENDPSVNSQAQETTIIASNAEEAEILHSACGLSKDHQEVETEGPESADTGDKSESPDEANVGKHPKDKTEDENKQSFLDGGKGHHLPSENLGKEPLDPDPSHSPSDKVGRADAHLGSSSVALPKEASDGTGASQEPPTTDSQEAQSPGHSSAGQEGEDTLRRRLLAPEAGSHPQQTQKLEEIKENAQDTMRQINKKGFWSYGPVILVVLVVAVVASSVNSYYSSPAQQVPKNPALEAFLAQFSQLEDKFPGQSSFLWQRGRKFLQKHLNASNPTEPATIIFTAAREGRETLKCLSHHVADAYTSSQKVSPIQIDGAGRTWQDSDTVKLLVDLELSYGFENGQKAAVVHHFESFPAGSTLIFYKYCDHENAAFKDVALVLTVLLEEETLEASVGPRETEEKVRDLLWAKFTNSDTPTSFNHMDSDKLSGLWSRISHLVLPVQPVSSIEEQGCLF
Sequence of Follistatin-related protein 3 (Homo sapiens) (O95633 whole entry, looked up): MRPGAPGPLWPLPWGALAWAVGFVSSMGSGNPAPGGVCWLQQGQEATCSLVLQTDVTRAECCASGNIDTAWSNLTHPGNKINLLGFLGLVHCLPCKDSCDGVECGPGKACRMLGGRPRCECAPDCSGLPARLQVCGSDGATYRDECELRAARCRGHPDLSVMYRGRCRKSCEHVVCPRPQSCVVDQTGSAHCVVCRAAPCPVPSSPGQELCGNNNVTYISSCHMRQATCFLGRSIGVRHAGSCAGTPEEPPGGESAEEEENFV
Sequence of Dickkopf-related protein 1 (Homo sapiens) (O94907 whole entry, looked up): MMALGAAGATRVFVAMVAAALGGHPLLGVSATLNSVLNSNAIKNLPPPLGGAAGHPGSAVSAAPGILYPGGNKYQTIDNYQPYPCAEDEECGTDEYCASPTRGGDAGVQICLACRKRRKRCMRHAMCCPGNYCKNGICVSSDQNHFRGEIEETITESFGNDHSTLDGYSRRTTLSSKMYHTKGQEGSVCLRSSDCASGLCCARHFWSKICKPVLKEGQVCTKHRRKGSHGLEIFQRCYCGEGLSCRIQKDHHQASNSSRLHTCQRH
Sequence of Fibroblast growth factor 10 (Homo sapiens) (O15520 whole entry, looked up): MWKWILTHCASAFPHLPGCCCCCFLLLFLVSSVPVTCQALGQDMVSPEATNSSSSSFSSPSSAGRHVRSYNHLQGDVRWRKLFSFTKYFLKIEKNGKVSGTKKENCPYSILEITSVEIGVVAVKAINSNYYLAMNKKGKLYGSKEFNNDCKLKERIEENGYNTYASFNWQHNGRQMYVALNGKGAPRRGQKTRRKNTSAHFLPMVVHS
Sequence of Neurogenic locus notch homolog protein 3 (Homo sapiens) (Q9UM47 whole entry, looked up): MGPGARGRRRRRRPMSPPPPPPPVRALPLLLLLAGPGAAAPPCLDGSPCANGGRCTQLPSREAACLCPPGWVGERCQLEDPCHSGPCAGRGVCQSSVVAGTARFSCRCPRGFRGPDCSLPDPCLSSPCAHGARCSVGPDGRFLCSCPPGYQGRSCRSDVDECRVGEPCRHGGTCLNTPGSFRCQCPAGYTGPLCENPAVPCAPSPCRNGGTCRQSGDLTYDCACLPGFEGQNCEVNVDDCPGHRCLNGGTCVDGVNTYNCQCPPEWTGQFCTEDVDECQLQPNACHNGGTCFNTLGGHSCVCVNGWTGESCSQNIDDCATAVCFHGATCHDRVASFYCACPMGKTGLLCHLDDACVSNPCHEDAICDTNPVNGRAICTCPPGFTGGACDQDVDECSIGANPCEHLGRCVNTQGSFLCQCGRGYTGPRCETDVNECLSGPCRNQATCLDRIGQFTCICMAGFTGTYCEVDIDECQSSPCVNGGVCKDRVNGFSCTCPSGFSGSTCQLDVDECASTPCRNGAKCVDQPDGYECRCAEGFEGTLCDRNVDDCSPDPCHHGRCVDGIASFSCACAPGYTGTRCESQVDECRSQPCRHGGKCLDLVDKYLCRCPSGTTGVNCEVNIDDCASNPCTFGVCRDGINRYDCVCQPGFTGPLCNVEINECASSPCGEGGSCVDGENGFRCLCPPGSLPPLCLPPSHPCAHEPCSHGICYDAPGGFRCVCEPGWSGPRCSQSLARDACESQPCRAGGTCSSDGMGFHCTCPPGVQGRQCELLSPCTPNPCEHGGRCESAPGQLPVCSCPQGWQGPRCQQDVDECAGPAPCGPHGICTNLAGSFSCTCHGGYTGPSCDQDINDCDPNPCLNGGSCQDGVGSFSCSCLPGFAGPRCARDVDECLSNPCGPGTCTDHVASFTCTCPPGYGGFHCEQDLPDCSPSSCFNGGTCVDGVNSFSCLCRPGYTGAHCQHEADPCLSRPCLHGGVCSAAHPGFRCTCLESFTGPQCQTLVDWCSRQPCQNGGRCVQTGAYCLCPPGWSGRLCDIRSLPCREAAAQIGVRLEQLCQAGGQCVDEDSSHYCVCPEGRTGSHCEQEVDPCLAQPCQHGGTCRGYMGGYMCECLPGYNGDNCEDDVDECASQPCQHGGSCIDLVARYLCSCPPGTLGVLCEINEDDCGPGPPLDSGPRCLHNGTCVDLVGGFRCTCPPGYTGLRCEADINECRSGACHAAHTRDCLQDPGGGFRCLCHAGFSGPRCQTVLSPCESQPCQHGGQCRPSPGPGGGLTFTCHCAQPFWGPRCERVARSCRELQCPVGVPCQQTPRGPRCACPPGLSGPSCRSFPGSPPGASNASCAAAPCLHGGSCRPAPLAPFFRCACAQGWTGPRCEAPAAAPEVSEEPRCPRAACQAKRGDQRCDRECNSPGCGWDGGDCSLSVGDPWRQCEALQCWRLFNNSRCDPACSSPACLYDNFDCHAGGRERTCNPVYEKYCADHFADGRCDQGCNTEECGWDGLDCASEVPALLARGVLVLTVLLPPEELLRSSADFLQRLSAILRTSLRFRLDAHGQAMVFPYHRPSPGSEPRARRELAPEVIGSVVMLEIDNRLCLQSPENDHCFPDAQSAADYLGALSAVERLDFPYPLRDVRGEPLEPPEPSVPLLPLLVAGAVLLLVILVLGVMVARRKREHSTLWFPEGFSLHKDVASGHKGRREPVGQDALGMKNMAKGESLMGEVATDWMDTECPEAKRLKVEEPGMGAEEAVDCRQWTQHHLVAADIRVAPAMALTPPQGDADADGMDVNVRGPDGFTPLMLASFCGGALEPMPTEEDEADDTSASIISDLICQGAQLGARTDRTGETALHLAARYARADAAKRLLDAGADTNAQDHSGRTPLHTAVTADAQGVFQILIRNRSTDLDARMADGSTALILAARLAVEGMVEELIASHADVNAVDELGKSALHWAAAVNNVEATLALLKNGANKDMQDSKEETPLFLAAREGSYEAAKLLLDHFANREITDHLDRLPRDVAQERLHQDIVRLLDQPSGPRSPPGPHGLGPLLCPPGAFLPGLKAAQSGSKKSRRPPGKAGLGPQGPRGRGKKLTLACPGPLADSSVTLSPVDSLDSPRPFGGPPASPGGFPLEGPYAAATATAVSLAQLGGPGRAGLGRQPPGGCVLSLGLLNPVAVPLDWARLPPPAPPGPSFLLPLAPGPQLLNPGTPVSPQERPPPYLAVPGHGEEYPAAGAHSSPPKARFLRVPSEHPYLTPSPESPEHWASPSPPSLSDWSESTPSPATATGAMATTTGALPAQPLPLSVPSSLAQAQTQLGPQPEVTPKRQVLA

| SMILES | composite z-score [1] | z-score [2] | z-score [3] | z-score [4] | composite z-score [5] | z-score [6] | composite z-score [7] | composite z-score [8] | composite z-score [9] | composite z-score [10] | composite z-score [11] | composite z-score [12] | composite z-score [13] | z-score [14] | composite z-score [15] | composite z-score [16] | composite z-score [17] | composite z-score [18] | composite z-score [19] | composite z-score [20] |
| --- | --- | --- | --- | --- | --- | --- | --- | --- | --- | --- | --- | --- | --- | --- | --- | --- | --- | --- | --- | --- |
| COCCOC(=O)N1C(=O)[C@@]2(c3cc(C#CCCO)ccc31)[C@H](C(=O)Nc1nc3ccccc3s1)[C@H]1C(=O)O[C@H](c3ccccc3)[C@H](c3ccccc3)N1[C@@H]2c1ccc(OCCO)cc1 | 1.54 | 1.58 (inactive) | 1.09 (inactive) | 2.02 (inactive) | 1.89 | 0.176 (inactive) | 0.0444 | 0.874 | 1.1 | 0.0848 | 1.27 | 0.385 | -0.284 | -0.021 (inactive) | 1.11 | 0.687 | 0.432 | 1.2 | 0.31 | 0.0763 |
| O=C1[C@H]2C=C(Br)[C@H](C[C@@H]2OCCCCO)[C@@]12CO2 | -0.162 | 0.176 (inactive) | -0.248 (inactive) | 0.93 (inactive) | -0.99 | -1.03 (inactive) | -0.0778 | -0.0486 | 0.221 | -0.0409 | 1.02 | -0.257 | -0.504 | -0.238 (inactive) | 0.177 | 0.0613 | 0.224 | -0.0883 | 0.438 | 0.646 |
| C=C[C@H](COC(C)=O)N(C(=O)OC(C)(C)C)S(=O)(=O)c1ccc(Br)cc1 | 0.616 | 0.0834 (inactive) | -1.25 (inactive) | 0.239 (inactive) | 0.597 | 1.47 (inactive) | 0.518 | 1.09 | 0.0585 | 0.545 | 0.0995 | 1.29 | 0.639 | 0.353 (inactive) | 0.619 | 0.484 | 0.517 | 0.507 | 0.717 | 0.838 |
| COCCOC(=O)N1C(=O)[C@@]2(c3cc(C#CC4=CCCCC4)ccc31)[C@H](c1ccc(O)cc1)N1[C@H](c3ccccc3)[C@H](c3ccccc3)OC(=O)[C@H]1[C@@H]2C(N)=O | 1.56 | 0.893 (inactive) | 0.358 (inactive) | 0.918 (inactive) | 1.84 | -0.603 (inactive) | -0.388 | 1.63 | 1.1 | -0.11 | 1.03 | -0.327 | -0.624 | -1.03 (inactive) | 1.17 | 1.12 | 0.584 | 1.16 | 0.639 | 0.155 |
| Cc1ccc(S[C@]2(C(=O)NCCN3CCOCC3)CC(=O)N(Cc3ccccc3Cl)[C@@H]2c2ccc(CO)cc2)cc1 | -0.241 | -1.17 (inactive) | -0.895 (inactive) | -0.812 (inactive) | 3.07 | 0.149 (inactive) | -0.057 | -0.157 | 0.201 | -0.128 | 0.588 | -0.123 | 0.841 | -1.38 (inactive) | 1 | -1.4 | -0.342 | -0.51 | -0.844 | 0.425 |
| CCOC(=O)C[C@H]1[C@H](OC(=O)Cc2ccc3c(c2)OCO3)[C@@H](NC(=O)c2ccc3ccccc3c2)c2cc(OCCCO)ccc2N1C(=O)c1ccccc1 | 0.745 | -0.0607 (inactive) | 0.175 (inactive) | 0.954 (inactive) | 1.69 | 1.35 (inactive) | -0.0961 | 0.329 | 0.742 | -0.0225 | 0.622 | -0.0805 | -0.205 | -0.547 (inactive) | 0.47 | 0.213 | 0.188 | 0.433 | 0.295 | 0.405 |
| O=C1O[C@H](c2ccccc2)[C@H](c2ccccc2)N2[C@H]1[C@@H](C(=O)Nc1nc3ccccc3s1)[C@]1(C(=O)Nc3ccc(C#CCCO)cc31)[C@H]2c1ccc(OCCO)cc1 | 1.55 | 0.737 (inactive) | 0.933 (inactive) | 2.84 (inactive) | 3.19 | 0.0573 (inactive) | -0.137 | 1.72 | 1.12 | -0.0368 | 1.59 | -0.198 | -0.144 | -0.0209 (inactive) | 1.33 | 1.31 | 0.468 | 1.14 | 0.379 | 0.408 |
| CC(C)(C)OC(=O)CC[C@]1(C(=O)NCC(O)CO)COC(c2ccc(OCCCO)cc2)=N1 (stereo not given in full) | 0.281 | 0.65 (inactive) | 1 (inactive) | 0.977 (inactive) | 3.71 | -0.0576 (inactive) | -0.12 | -0.579 | -0.0234 | 0.0287 | 0.304 | 0.747 | 0.788 | 0.646 (inactive) | 0.145 | 0.435 | -0.172 | -0.952 | -1.01 | 0.173 |
| C=C(COC)/C(=C/C[C@@H](OC(C)=O)c1ccc(CO)o1)c1cnc2ccccc2c1 | 1.54 | 1.17 (inactive) | -0.721 (inactive) | 0.951 (inactive) | 0.612 | 1.27 (inactive) | 0.0624 | 1.72 | 1.04 | 0.0821 | 0.974 | 0.201 | -0.189 | -0.683 (inactive) | 1.46 | 1.32 | 1.57 | 1.5 | 1.13 | 1.74 |
| CCN(CC)c1ccc(N2CC=CC34O[C@@H]5/C=C\CCC(C)OC(=O)C5[C@H]3C(=O)N(C(CO)C(C)C)[C@@H]4C2=O)cc1 (stereo not given in full) | 0.746 | -1.28 (inactive) | -0.892 (inactive) | -0.924 (inactive) | 3.28 | 0.41 (inactive) | -0.17 | -0.995 | -0.0778 | -0.13 | 0.492 | -0.204 | 0.0959 | -0.208 (inactive) | -0.709 | -0.806 | -0.532 | -1.1 | -0.41 | 1.15 |
| C=CCOC(=O)[C@@H]1[C@H]2C(=O)O[C@H](c3ccccc3)[C@H](c3ccccc3)N2[C@H](c2ccc(OCCOC(=O)[C@@H]3C[C@@H]4C(=O)N[C@@H](CCCC[N+](C)(C)C)C(=O)N4[C@@H]3c3cccc(OCCO)c3)cc2)[C@@]12C(=O)Nc1ccc(I)cc12 | 1.56 | 1.02 (inactive) | -0.945 (inactive) | 0.115 (inactive) | 2.94 | -0.674 (inactive) | -0.0063 | 1.47 | 1.13 | 0.0321 | 1.09 | 0.0616 | 0.0011 | -0.874 (inactive) | 0.591 | 1.19 | 0.779 | 1.25 | 0.985 | 0.195 |
